The values that follow come from PubChem BioAssay (NCI).

The panel holds about 83,000 compounds, 20% with a hit somewhere; the sample as a whole holds those more often.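 Cell lines were cultured in 96-well plates, exposed to a single compound concentration, and assessed for percent growth 48 hours later.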 Unmarked numbers belong to inactive results. The source made the active and inactive calls. The calls were made as follows: active = growth percent below 10; inactive = the rest.

Among the test systems are SK-MEL-2 melanoma; EKVX NSCLC; SN12C renal; TK-10 renal; ACHN renal; CAKI-1 renal; A498 renal; CCRF-CEM leukemia; MOLT-4 leukemia; SR leukemia; RPMI-8226 leukemia; OVCAR-5 ovarian; OVCAR-4 ovarian; SK-OV-3 ovarian; IGROV1 ovarian; OVCAR-3 ovarian; HS 578T breast; NCI/ADR-RES ovarian; UO-31 renal; OVCAR-8 ovarian.
Holding throughout (assay): NCI-60 one-dose screen, 48 h (100 = growth as untreated, 0 = no growth, -100 = all killed)
Holding throughout (details): 10 µM unless noted

As to `COc1ccc2c(c1OC)OCC(CN(C)C)C2=O` (centres undefined), the growth in the experiment with SK-MEL-2 melanoma is 112%; in the experiment with EKVX NSCLC, 99.4%; in the experiment with SN12C renal, 98.5%; in the experiment with TK-10 renal, 90.7%; in the experiment on ACHN renal it was 54.2%; in the experiment with CAKI-1 renal, 94.4%. Also, the growth with A498 renal was 104%; in the experiment on CCRF-CEM leukemia, 60%; in the experiment on MOLT-4 leukemia, 61.1%; in the experiment with SR leukemia, 78.2%; in the experiment on RPMI-8226 leukemia, -40.8% (active); in the experiment on OVCAR-5 ovarian, 92.9%. The growth with OVCAR-4 ovarian is -50.8% (active); with SK-OV-3 ovarian, 108%; in the experiment with IGROV1 ovarian, 93.3%; in the experiment on OVCAR-3 ovarian, 92.4%; in the experiment on HS 578T breast it was 106%; in the experiment with NCI/ADR-RES ovarian, 106%.

Turning to `CCC[CH2][Sn]1([CH2]CCC)[O]C2C(CO)OC(n3ccc(N)nc3=O)C2[O]1` (centres undefined), the growth is -91.9% (active) in the experiment on SK-MEL-2 melanoma; -52.6% (active) in the experiment with SN12C renal; -78.2% (active) in the experiment on UO-31 renal; -98.2% (active) with TK-10 renal; -83.9% (active) in the experiment with ACHN renal; -82.7% (active) with CAKI-1 renal. The growth in the experiment on A498 renal was -94.5% (active); in the experiment with CCRF-CEM leukemia, -30.7% (active); with MOLT-4 leukemia, -26.6% (active); with SR leukemia it was -30.5% (active); with RPMI-8226 leukemia, -28.7% (active); in the experiment on OVCAR-8 ovarian, -44.7% (active). The growth with OVCAR-5 ovarian is -41.9% (active); with OVCAR-4 ovarian, -53% (active); in the experiment with SK-OV-3 ovarian, 28.2%; with IGROV1 ovarian, -23% (active); with OVCAR-3 ovarian, -90.8% (active); in the experiment with HS 578T breast, -12.4% (active). Moreover, the growth in the experiment with NCI/ADR-RES ovarian was 24.8%.

Consider `O=C(O)c1cc2c(s1)C(=O)c1sccc1C2=O`, for which the growth in the experiment with SK-MEL-2 melanoma was 15.5%; in the experiment with EKVX NSCLC, 101%; with SN12C renal it was -46.9% (active); in the experiment on TK-10 renal it was 115%; in the experiment on ACHN renal, 80.1%; with CAKI-1 renal, 107%. For the same compound, the growth in the experiment with A498 renal was 103%; with CCRF-CEM leukemia, 42.5%; in the experiment with MOLT-4 leukemia, 72.3%; with SR leukemia, -12.3% (active); in the experiment with RPMI-8226 leukemia it was 74.3%; in the experiment with OVCAR-5 ovarian, 78.3%. Further, the growth in the experiment with OVCAR-4 ovarian was -6.65% (active); in the experiment with SK-OV-3 ovarian it was 115%; in the experiment with IGROV1 ovarian, 56.3%; in the experiment on OVCAR-3 ovarian, -18.6% (active); in the experiment on HS 578T breast, -18.8% (active); in the experiment with NCI/ADR-RES ovarian, 15.1%.

Regarding `O=C1/C(=C\c2ccc([N+](=O)[O-])cc2)CS(=O)(=O)C/C1=C/c1ccc([N+](=O)[O-])cc1`, the growth in the experiment with SK-MEL-2 melanoma was -35.9% (active); in the experiment on SN12C renal, -41.1% (active); in the experiment with UO-31 renal it was -95.4% (active); in the experiment on TK-10 renal, -99% (active); with ACHN renal, -98.8% (active); in the experiment on CAKI-1 renal, -92.3% (active). Besides, the growth in the experiment with CCRF-CEM leukemia was -31.6% (active); in the experiment on MOLT-4 leukemia it was -34.7% (active); in the experiment on SR leukemia it was 0.134% (active); in the experiment with RPMI-8226 leukemia, -19.4% (active); in the experiment on OVCAR-5 ovarian, -99% (active); in the experiment on OVCAR-4 ovarian, -90.2% (active). Further, the growth in the experiment with SK-OV-3 ovarian was -43.3% (active); with IGROV1 ovarian it was -82.4% (active); in the experiment with OVCAR-3 ovarian, -90.1% (active); in the experiment on NCI/ADR-RES ovarian it was -80.4% (active).

As to `Oc1c(Cl)cc(Cl)cc1C(c1cc(Cl)cc(Cl)c1O)C(Cl)(Cl)Cl`, the growth in the experiment with SK-MEL-2 melanoma is -33.9% (active); in the experiment on SN12C renal, 0.98% (active); in the experiment with UO-31 renal it was -21.4% (active); in the experiment on TK-10 renal, 13%; with A498 renal, -26.6% (active); in the experiment with CCRF-CEM leukemia it was 8.74% (active). In addition, the growth is 3.86% (active) in the experiment with MOLT-4 leukemia; 9.73% (active) in the experiment with SR leukemia; -9.94% (active) in the experiment with RPMI-8226 leukemia; -0.45% (active) in the experiment on OVCAR-8 ovarian; 1.83% (active) in the experiment on OVCAR-5 ovarian; 20.4% in the experiment with OVCAR-4 ovarian. Moreover, the growth in the experiment with SK-OV-3 ovarian was -16.7% (active); with IGROV1 ovarian, -15.7% (active); with OVCAR-3 ovarian, -7.63% (active); in the experiment with HS 578T breast, -11.5% (active); with NCI/ADR-RES ovarian, -15.7% (active).

Regarding `Cc1ccccc1N=C(N)Nc1ccccc1C` (tested in a mixture with another compound), the growth is 85.3% in the experiment on EKVX NSCLC; 82.8% in the experiment with SN12C renal; 71.1% with UO-31 renal; 67.8% in the experiment with TK-10 renal; 77.9% with ACHN renal; 52.9% with CAKI-1 renal. Further, the growth with A498 renal was 96.8%; in the experiment with CCRF-CEM leukemia, 9.64% (active); in the experiment on MOLT-4 leukemia, 37.1%; in the experiment with SR leukemia it was 49.6%; with RPMI-8226 leukemia, 46.6%; with OVCAR-8 ovarian, 73.7%. Besides, the growth is 91.6% in the experiment with OVCAR-5 ovarian; 82.2% in the experiment on OVCAR-4 ovarian; 98.5% with SK-OV-3 ovarian; 62.6% in the experiment on IGROV1 ovarian; 78.8% with OVCAR-3 ovarian; 111% in the experiment with HS 578T breast. Besides, the growth with NCI/ADR-RES ovarian is 79.3%.

As to `Cc1cc2nc(CC(=O)c3ccncc3)c(=O)[nH]c2cc1C`, the growth was 115% in the experiment with SK-MEL-2 melanoma; 84.7% in the experiment with SN12C renal; 107% in the experiment with TK-10 renal; 93.6% with ACHN renal; 82.9% in the experiment with CAKI-1 renal; 98.4% in the experiment on A498 renal. The growth in the experiment on CCRF-CEM leukemia is 93.6%; in the experiment on MOLT-4 leukemia, 104%; in the experiment on RPMI-8226 leukemia, 103%; in the experiment with OVCAR-8 ovarian, 102%; in the experiment with OVCAR-5 ovarian it was 97.2%; in the experiment on OVCAR-4 ovarian, 93.8%. Further, the growth in the experiment on SK-OV-3 ovarian was 104%; in the experiment with IGROV1 ovarian it was 105%; in the experiment on OVCAR-3 ovarian it was 112%; in the experiment on HS 578T breast, 66.8%; with NCI/ADR-RES ovarian it was 96.8%.

On to `Oc1ccccc1N=Cc1ccccc1`, for which the growth in the experiment on SK-MEL-2 melanoma is 82.4%; in the experiment on SN12C renal, 81.7%; in the experiment with UO-31 renal, 67.4%; in the experiment on TK-10 renal, 122%; with ACHN renal, 85.1%; in the experiment with CAKI-1 renal, 97.7%. Further, the growth in the experiment with A498 renal was 97.7%; in the experiment on SR leukemia, 79.2%; in the experiment with RPMI-8226 leukemia, 62.9%; in the experiment on OVCAR-8 ovarian, 84%; with OVCAR-5 ovarian, 104%; in the experiment on OVCAR-4 ovarian, 107%. Also, the growth was 104% in the experiment with SK-OV-3 ovarian; 94.5% with IGROV1 ovarian; 76.2% with OVCAR-3 ovarian; 108% in the experiment on HS 578T breast; 84.6% in the experiment with NCI/ADR-RES ovarian.

As for `CCCCCC[C@@H](O)C/C=C\CCCCCCCC(=O)OCCOC`, the growth was 97.6% in the experiment on SK-MEL-2 melanoma; 98.3% in the experiment on SN12C renal; 99.1% in the experiment with TK-10 renal; 100% in the experiment with ACHN renal; 103% with CAKI-1 renal; 107% in the experiment with A498 renal. Also, the growth is 94.3% in the experiment on CCRF-CEM leukemia; 122% with MOLT-4 leukemia; 122% with SR leukemia; 102% in the experiment with RPMI-8226 leukemia; 101% in the experiment on OVCAR-8 ovarian; 103% with OVCAR-5 ovarian. Also, the growth with OVCAR-4 ovarian was 98.4%; in the experiment with SK-OV-3 ovarian it was 114%; with IGROV1 ovarian it was 114%; with OVCAR-3 ovarian, 112%; with HS 578T breast, 101%; in the experiment on NCI/ADR-RES ovarian, 104%.
